From the supplement of paper PMC6555819

How the values were obtained:
Assay in all cases: PBM binding z-score (relative to random genomic background probes); higher = stronger binding; sequences stand for … in GC…GCGATTGACAGCGTAGAATGAAGG
[1] = system: FXR:RXRa (NR concentration 270 nM, RXRa partner concentration 90 nM)
Outline: (§1)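 Binding buffer was PBS pH 7.4 with 2% milk, 0.02% Triton X-100, 1 mM DTT, 0.2 mg/mL BSA and 0.4 mg/ml salmon testes DNA. In it, ligand-free nuclear receptor dimers were incubated 1 h on custom Agilent 4×180K protein-binding microarrays carrying double-stranded probes. Antibodies against each partner (one per run) detected binding, and z-scores were calculated against random background probes after regression normalization of scanned fluorescence.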

[2] = system: LXRa:RXRa (NR concentration 270 nM, RXRa partner concentration 90 nM)
Outline: as §1

[3] = system: LXRa homodimer (NR concentration 270 nM)
Outline: as §1

[4] = system: LXRb:RXRa (NR concentration 270 nM, RXRa partner concentration 90 nM)
Outline: as §1

[5] = system: LXRb homodimer (NR concentration 270 nM)
Outline: as §1

[6] = system: PPARa:RXRa (NR concentration 270 nM, RXRa partner concentration 90 nM)
Outline: as §1

[7] = system: PPARg:RXRa (NR concentration 180 nM, RXRa partner concentration 90 nM)
Outline: as §1

[8] = system: PPARg:RXRa 270nM:90nM, anti-RXR (NR concentration 270 nM, RXRa partner concentration 90 nM)
Outline: as §1

[9] = system: PPARg:RXRa 30nM:10nM, anti-RXR (NR concentration 30 nM, RXRa partner concentration 10 nM)
Outline: as §1

[10] = system: PPARg:RXRa 90nM:30nM, anti-RXR (NR concentration 90 nM, RXRa partner concentration 30 nM)
Outline: as §1

Sequence | PBM binding z-score [1] | PBM binding z-score [2] | PBM binding z-score [3] | PBM binding z-score [4] | PBM binding z-score [5] | PBM binding z-score [6] | PBM binding z-score [7] | PBM binding z-score [8] | PBM binding z-score [9] | PBM binding z-score [10]
CCGACTGGGGCATAAGATTACCATAAGCCAGCCC | -0.495 | -0.33 | -0.319 | -0.411 | -1.33 | 0.114 | 1.12 | 0.921 | -0.305 | 0.461
AGTCAAAGTACAGGACGAGGTAACGTAAAGCACG | 0.0471 | -0.247 | 0.0589 | -0.158 | -0.441 | -0.0272 | 0.99 | 0.138 | 0.254 | 0.0519
ATCTCTAGGTAACACTCAGTTCAGTGAAGAACGC | 0.92 | 1.1 | 0.849 | 0.889 | 1.26 | 1.07 | 0.692 | 0.736 | 0.527 | 0.515
ATCTCTAGGTAAAGATAGTTCAGTGACTGCAAAT | 0.289 | 4.19 | 0.906 | 0.867 | 0.656 | 0.677 | 0.174 | 0.437 | 0.221 | 0.0894
GGAACGAGGGCAGGTTGATAGCAGAGTTTGATGG | 0.204 | 0.00952 | -0.393 | 0.00491 | -0.45 | 0.686 | 0.674 | 0.307 | -0.182 | 0.0591
ACTTACCGGTCAACGAGGTTATAGCACGCGTATA | 2.61 | 3.17 | 2.47 | 1.96 | 1.3 | 2.3 | 1.3 | 1.2 | 0.21 | 0.785
CCTACTGGGCCACGAAAGGACATTGATTCAGTGA | 0.276 | 0.0312 | 0.0181 | -0.441 | -0.67 | 0.738 | 1.63 | 1.22 | -0.124 | 0.606
GCAGACAGGTGAAACGCTGGTAACTCAGGGTGGC | -0.319 | 0.0267 | -0.492 | -0.149 | -1.44 | 0.737 | 0.389 | 0.0806 | -0.77 | -0.171
TATACAGGGCCAAAGGCCAGAGTACGAATGTCGA | 0.18 | 0.14 | -0.21 | -0.197 | 0.431 | 1.38 | 4.12 | 4.61 | 2.62 | 4.32
TCGAGTAAGTTAGGGGCATTCAGAATGGCGTCGA | 0.474 | 0.581 | -0.298 | 0.52 | -1.13 | 0.686 | -0.191 | 0.338 | 1.03 | 0.613
GGAACGAGGGCAAAGTTGATAGCGTCTGTCGACG | 1.43 | 1.07 | -0.457 | 0.901 | -0.56 | 4.27 | 7.58 | 7.44 | 6.55 | 7.74
ATCTCTAGGTAAGACTCAGTTCAGTAAAGAACGC | 0.34 | 0.725 | 0.918 | 0.419 | 0.923 | 0.152 | 0.102 | 0.669 | 0.474 | 0.414
CCTACTGGGCCAAGTTCATTGATCAGTCAAAGCA | 0.51 | 0.916 | 0.751 | 0.634 | -0.712 | 1.83 | 1.24 | 2.02 | 0.309 | 1.6
AGAACGCGGGCAATGAGTTGATAGCACGGGTGGC | -0.43 | -0.534 | -0.756 | -1.26 | -1.21 | -0.548 | 0.71 | -0.504 | -0.182 | -0.404
TCATATAGGTAAATGCCAGGTGAAAGTCCGATCT | 1.31 | 1.12 | 0.378 | 0.902 | 0.0242 | 1.62 | 0.873 | 2.48 | 3.67 | 3.1
GAGACAGGGTCAGCTAGAGGCCAGAGTATGGAAA | 4.45 | 2.53 | -0.421 | 2.21 | -1.18 | 4.46 | 2.91 | 2.82 | 0.35 | 1.21
TCTTGTAGATCAAGCAGATTAAGAAAGCCTGAGT | 0.096 | -0.059 | -0.156 | 0.0422 | -0.403 | 0.442 | -0.257 | 1.19 | 2.63 | 2.02
GCTATTAGTTGAAAGGGCAACAGAATGATTCTCG | 0.533 | 0.675 | 0.402 | 0.947 | -0.00324 | 2.47 | 3.11 | 4.2 | 2.77 | 4.54
CCTACTCGGCCATCAGGTCATTGATATCAACGTT | 2.3 | 1.76 | 2.13 | 2.26 | 1.01 | 2.16 | 1.06 | 1.62 | 0.262 | 1.02
TCTTGTAGATCAAGCAAGTTAAGAAAGCCTGAGT | 0.00157 | -0.0687 | -0.36 | -0.0255 | -0.715 | 0.295 | -0.623 | 1.01 | 2.4 | 1.72
TCTATTAGTTGATTCGGGCAACCGAAACAGCGGA | 0.597 | 0.339 | 0.411 | 0.655 | 0.739 | 0.742 | -0.102 | 1.84 | 3.9 | 2.85
GCTTACCGGTCAAAGGTTATAGCATGAATAGAAT | 4.43 | 4.56 | 1.49 | 3.6 | 0.218 | 5.47 | 8.77 | 7.56 | 6.87 | 8.38
TCTATTAGTTGAATGGCAACCGACGAGTCCGTTT | 1.04 | 1.04 | 0.119 | 1.01 | 0.477 | 0.96 | -0.00847 | 2.18 | 3.81 | 2.92
TCGAGTAGGTTACCAATGGCGCATTCAGCTTTCT | 0.273 | 0.571 | -0.489 | 0.382 | -0.736 | 0.977 | 0.185 | 1.23 | 1.11 | 1.17
GCGACTGGGGCACAGCAGGTTACCATAAGGTTGG | 0.178 | 0.265 | -0.715 | -0.0951 | -1.1 | 0.996 | 1.75 | 1.45 | -0.344 | 0.859
